Beta2AR agonist = agonists of human beta-2 adrenergic receptor inducing internalization; P07550; Am2.2-beta2AR cells, FAP receptor internalization, flow cytometry; response, % (no concentration beside the values); 340,000 tested, 0.43% active; AID 504454;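 active = response above a set limit, near 3 SD of response in nonfluorescent compounds, cut at about 42% in these data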
Target sequence (P07550 whole entry, looked up): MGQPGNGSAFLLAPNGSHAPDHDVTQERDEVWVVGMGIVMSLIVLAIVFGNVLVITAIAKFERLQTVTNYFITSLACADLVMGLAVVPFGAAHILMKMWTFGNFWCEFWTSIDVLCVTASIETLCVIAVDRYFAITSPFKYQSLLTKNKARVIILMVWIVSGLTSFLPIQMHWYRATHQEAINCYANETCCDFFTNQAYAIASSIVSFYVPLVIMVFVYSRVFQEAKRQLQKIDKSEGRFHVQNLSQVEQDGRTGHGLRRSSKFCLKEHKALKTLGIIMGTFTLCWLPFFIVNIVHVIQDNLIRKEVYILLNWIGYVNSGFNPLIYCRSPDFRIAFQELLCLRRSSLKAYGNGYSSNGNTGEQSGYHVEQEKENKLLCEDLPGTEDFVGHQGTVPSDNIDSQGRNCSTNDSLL
HIF-2a block = blocks HIF-2a reporter activity; 786-0 RCC cells HIF-2a reporter, luciferase luminescence, overnight; inhibition, % at 18.8 µM; 360,000 tested, 0.72% active;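 active = inhibition of the luminescence signal of 40% or more relative to plate controls, in a single-dose primary screen at 18.75 µM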
Peg3 promoter = inhibitors of Peg3 promoter. 360,000 tested, 1.7% active. HeLa PEG-Prom luciferase reporter, luminescence, overnight. inhibition, % at 20 µM. AID 588405;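 active = inhibition of at least 50% at 20 µM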
CF NFkB inh = cystic fibrosis NF-kB activation inhibition; KKLEB NF-kB-GFP reporter, PAF-induced, GFP fluorescence overnight; inhibition, % at 5 µM; 360,000 tested, 0.86% active;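 active = at least 50% inhibition at 5 µM, scaled per plate between neutral and stimulator controls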;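 note: PAF is a Pseudomonas aeruginosa culture filtrate used as stimulus; plate controls were PAF-stimulated DMSO wells for no effect and unstimulated DMSO wells for full effect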
KKLEB tox = reduces viability of KKLEB cystic fibrosis airway cells; KKLEB CF airway cells viability, ATPlite luminescence, overnight; stronger effect = lower value; cells stimulated with P. aeruginosa culture filtrate; activity change (cytotoxicity), % at 5 µM; 360,000 tested, 0.36% active;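 active = corrected activity change at or below -50% at 5 µM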
MITF TRPM1 inh = inhibitors of MITF-driven TRPM1 promoter in melanoma cells; SK-MEL-5 TRPM1 promoter luciferase, 24 h; inhibition, % at 12.5 µM; 330,000 tested, 0.83% active; AID 488899;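 active = mean inhibition across replicates of 60% or more, whatever share of single replicates reaches that level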
Starred values were filed as active, the others as inactive; nt = no result shown. Most compounds without a hit are left out; they make up all but 2.8% or so of the library.

SMILES | Beta2AR agonist | HIF-2a block | Peg3 promoter | CF NFkB inh | KKLEB tox | MITF TRPM1 inh
Cn1nnnc1Sc1ncnc2scc(-c3ccccc3)c12 | -1 | 60* | 49 | 38 | -24 | 36
CN(C)CC1CCC/C(=C\c2ccc(OC(=O)/C=C/c3ccc(Cl)c(Cl)c3)cc2)C1=O (stereo unspecified) | 19 | 8 | 95* | -26 | 13 | 2
CN(C)CCN=Cc1c(O)n(Cc2ccccc2)c(=O)c2ccccc12 | 4 | 5 | 7 | 8 | -8 | -1
O=C1C(Cc2ccccc2)Nc2ncnc(N3CCc4ccccc4C3)c2N1Cc1ccc(Cl)cc1 (stereo unspecified) | 10 | 3 | 51* | 16 | 3 | 8
CCN(CC)c1cccc(OCC(=O)N2c3ccccc3CC2C)c1 (stereo unspecified) | 8 | -91 | -49 | -4 | -17 | -5
Cc1cc(C(=O)COc2cccnc2[N+](=O)[O-])c(C)n1Cc1ccco1 | 1 | 13 | -53 | 4 | 6 | -10
CCCCNc1c(-c2ccc(-c3ccc(OC)cc3)c(OC)c2)nc2ccccn12 | 46* | -275 | 49 | 2 | 8 | -64
C[C@H]1CN([C@@H](C)CO)C(=O)CCCn2nncc2CO[C@H]1CN(C)S(=O)(=O)c1ccc(-n2cccn2)cc1 | nt | 4 | -1 | -38 | 18 | nt
Cc1ccc(CSc2nc3ccncc3[nH]2)cc1 | 9 | -19 | -34 | 0 | -70* | 0
CCN(CC)CCCNC(=O)CSc1c2c(nc3cc(Cl)ccc13)CCCC2 | 4 | 15 | 96* | 21 | -6 | 16
CC(=O)Oc1ccc(-c2nc3ccccc3c(=O)o2)cc1 | 5 | 23 | 77* | 1 | 12 | 6
COC(=O)C1=C(C)N(Cc2ccccc2)C(=NCc2cc(OC)c(OC)c(OC)c2)N[C@H]1c1ccccc1 | 14 | nt | nt | nt | nt | -1
COc1cccc(/C=C2\SC(=S)N(CCC(=O)NC3C=CS(=O)(=O)C3)C2=O)c1 (stereo unspecified) | 7 | -27 | -1 | 18 | 5 | 4
O=C(CCCCCNc1nc(=S)[nH]c2ccccc12)N1CCN(c2ccccn2)CC1 | 0 | 7 | 56* | -2 | 0 | -11
Cc1ccc(C)c(S(=O)(=O)N2CCCC2CNC(=O)C(=O)NC2CCCC2)c1 (stereo unspecified) | 61* | 12 | 4 | 11 | -24 | -2
C#CCOCCOCCOCCNc1nc(N2CCN(C(=O)CCCCCCCCCCNC(=O)[C@@H](CCSC)n3cc(CCO)nn3)CC2)nc(N2CCN(C(=O)CCCCCCCCCCNC(=O)[C@H](CCCN=C(N)N)n3cc(C[C@@H](C)CC)nn3)CC2)n1 | 58* | -9 | 7 | 10 | 4 | 69*
CCCCC(=O)Nc1ccc(C(N)=O)cc1 | 8 | -17 | -23 | 8 | 0 | 8
CC(C)CC(=O)[C@@H](O)Cc1ccc(O)cc1 | nt | 9 | nt | nt | nt | nt
Cc1ccc([C@@H]2C[C@H]3[C@@H](CN2S(=O)(=O)c2ccc(Cl)cc2)C(=O)C[C@@H](c2cccc4ccccc24)N3S(=O)(=O)c2ccc(C)cc2)cc1 | nt | 4 | 6 | -9 | 6 | nt
N#C/C(=N/Nc1ccc(OC(F)(F)F)cc1)C(N)=S | 18 | -256 | -169 | 64* | -48 | 3
CNc1ccc(Br)cc(C(=O)/C=C/c2ccc(Cl)cc2Cl)c1=O | -60 | -2 | 62* | 10 | -3 | 31
COc1ccc(CNC(=O)c2cn(Cc3ccc(OC(C)=O)cc3)c(=O)s2)cc1 | nt | 8 | -2 | -18 | 2 | nt
CCOC(=O)N(C)c1c(CC)nc2c(OCCOc3ccccc3)cccn12 | nt | 13 | 5 | -11 | 5 | nt
CC1=C(C(=O)Nc2ccc(C)cc2C)C(c2cccc([N+](=O)[O-])c2)n2nc(C(=O)OC(C)C)nc2N1 (stereo unspecified) | -5 | 20 | 81* | -14 | -25 | 7
COc1ccccc1-c1nnc(SCC(=O)NC2CC2)n1C | -8 | 4 | 11 | 15 | -6 | -5
O/N=C/c1cccc[n+]1CCCCCC[n+]1ccccc1/C=N/O | -5 | 16 | 2 | -3 | 2 | -6
Cc1ccc(NC2=C(Cl)C(=O)c3ccccc3C2=O)cc1 | 35 | -55 | 96* | 16 | 6 | 103*
O=C(CCl)Nc1cn(-c2ccccc2)nc1-c1ccccc1 | -20 | -65 | 84* | 46 | -71* | 74*
CC1=C(C(=O)OCc2ccc3c(c2)OCO3)C(c2ccccc2OCc2ccccc2)NC(=O)N1 (stereo unspecified) | -4 | 29 | 15 | 26 | -3 | 10

Assay outcomes from PubChem BioAssay.
